A selection: hits, their analogues and other compounds. The true share with any hit is near 3.1%.
pS6 MEF inh – mTORC1 pathway inhibition measured by phospho-rpS6; Tsc2-/- p53-/- MEF, phospho-rpS6 immunofluorescence/PI, 24 h; Potency, µM (titrated, usually from 38.3 µM), actives largely listed as inhibitors; hit rate 0.78% among 44,000; AID 493208; also: nearly all actives have a fitted effect of over 50% in size
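Compounds act on Tsc2-/-, p53-/- fibroblasts carrying an empty vector for 24 h before fixation and dual staining for phospho-S6 and DNA (propidium iodide). Values are percentages of cells above a rapamycin-defined pS6/PI threshold.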
PMP22 txn prim – modulators of PMP22 gene transcription in S16 Schwann cells; S16 Pmp22-F2sN Schwann cells, FLuc/NLuc coincidence luminescence, 24 h; Potency, µM (top dose mostly 57.5 µM), most hits filed as inhibitors; hit rate 2% among 43,000; AID 1508649; active = clear falling dose curves in both reporters; inconclusive = both reporters move, but less clearly or upward; inactive = either reporter flat; the % is the NLuc reporter signal
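Rat S16 Pmp22-F2sN cells, 500-1,000/well in phenol red-free DMEM + 10% FBS, compound-treated 24 h (37C, 5% CO2). Luminescence: FLuc read, Stop&Glo added, NLuc read.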
p53null 32C kill – selectivity test: cytotoxicity in p53 null cells, permissive temperature | H1299-neo p53 null cells, ATP luminescence, 24 h, 32C | hit rate 0.62% among 55,000 | Potency, µM (series often up to 46.1 µM), actives largely listed as cytotoxic; also: nearly all actives have a fitted effect of over 55% in size
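H1299-neo, 600 cells/well; overnight 37C; cpd up to 46 uM, 24 h at 32C; ATPlite luminescence after 20 min RT; normalized to DMSO (0%) and tamoxifen 100 uM (100% kill); Hill-fit AC50.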
OvCa metastasis – inhibitors of ovarian cancer cell adhesion and invasion in omental model | SKOV3ip1-GFP adhesion/invasion on 3D omental model, fluorescence | Potency, µM (top dose mostly 45.8 µM), actives largely listed as inhibitors | hit rate 0.1% among 46,000 | AID 1963576; also: nearly all actives have a fitted effect of over 65% in size
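Primary human omental fibroblast/mesothelial 3D culture pre-formed 48 h. SKOV3ip1-GFP cells added with compounds (0.36-46 umol/L), incubated 2 h RT/16 h 37 C, fixed; GFP cells quantified at 488/509 nm.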
S16 F2sN tox – toxic to S16 Pmp22-F2sN Schwann cells. hit rate 0.48% among 43,000. Potency, µM (titrated, usually from 57.5 µM), usual class: cytotoxic. S16 Pmp22-F2sN Schwann cells viability, CellTiter-Glo, 24 h; also: nearly all actives have a fitted effect of over 65% in size
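S16 Pmp22-F2sN Schwann cells (500-1,000/well) in phenol-red-free DMEM with 10% FBS received 23 nL compound by pin tool for 24 h at 37 °C. Viability was then read as CellTiter-Glo luminescence after 15 min at room temperature.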
p53null 39C kill – selectivity test: cytotoxicity in p53 null cells, nonpermissive temperature. H1299 p53-null (neo) cells, 39C, ATPlite viability, 24 h. Potency, µM (top dose mostly 46.1 µM), actives largely listed as cytotoxic. hit rate 0.97% among 55,000. AID 904; also: nearly all actives have a fitted effect of over 50% in size
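ATP-luminescence viability readout (ATPlite, 20 min RT) after 24 hr compound treatment at 39C of H1299-neo or H1299-p53A138V cells; titration up to 46 uM; normalized to DMSO and 100 uM tamoxifen; Hill-fit AC50.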
NLuc saturating – NanoLuc enzyme inhibition artifact for PMP22 screen; shares compounds with PMP22 txn prim; Potency, µM (top dose mostly 57.5 µM), usual class: inhibitors; Secreted NLuc enzyme (filtered S16 cell medium), Nano-Glo luminescence; hit rate 4% among 690
NLuc Km counter – NanoLuc inhibition at Km substrate, PMP22 artifact check. hit rate 5% among 690. secreted NLuc enzyme, coelenterazine luminescence, Km conditions. Potency, µM (highest dose often 57.5 µM), usual class: inhibitors. shares compounds with PMP22 txn prim
FLuc ctr PMP22 – counter-screen for PMP22 expression modulators: firefly luciferase inhibition; shares compounds with PMP22 txn prim; purified P. pyralis FLuc, luminescence, 10 min; Potency, µM (doses to about 57.5 µM), actives largely listed as inhibitors; 690 tested, under 10 active
Target sequence (P08659 whole entry, looked up): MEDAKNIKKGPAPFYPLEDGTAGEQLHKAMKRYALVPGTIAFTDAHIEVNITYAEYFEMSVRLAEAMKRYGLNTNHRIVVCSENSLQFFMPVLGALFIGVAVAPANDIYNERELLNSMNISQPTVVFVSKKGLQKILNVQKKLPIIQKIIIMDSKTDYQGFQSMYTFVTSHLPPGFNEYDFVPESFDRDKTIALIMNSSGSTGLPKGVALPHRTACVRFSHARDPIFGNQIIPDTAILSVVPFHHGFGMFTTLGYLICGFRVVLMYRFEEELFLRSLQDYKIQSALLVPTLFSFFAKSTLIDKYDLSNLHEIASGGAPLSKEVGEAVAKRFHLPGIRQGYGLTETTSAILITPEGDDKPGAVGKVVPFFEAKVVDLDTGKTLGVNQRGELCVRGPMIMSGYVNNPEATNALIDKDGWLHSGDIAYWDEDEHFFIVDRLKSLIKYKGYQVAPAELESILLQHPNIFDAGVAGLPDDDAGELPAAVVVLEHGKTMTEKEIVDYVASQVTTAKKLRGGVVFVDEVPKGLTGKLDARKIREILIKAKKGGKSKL
S16 F2sN tox cnf – S16 Schwann cell cytotoxicity, confirmatory; S16 Schwann cells viability, CellTiter-Glo ATP luminescence, 24 h; AID 1508641; hit rate 7% among 690; shares compounds with PMP22 txn prim; Potency, µM (titrated, usually from 57.5 µM), hits mostly cytotoxic
PMP22 txn cnf – confirmation of modulators of PMP22 gene transcription in S16 cells. shares compounds with PMP22 txn prim. S16 Schwann cells Pmp22-F2sN, dual luciferase, 24 h. Potency, µM (series often up to 57.5 µM), actives largely listed as inhibitors. hit rate 22% among 690. AID 1508646; active = clear falling dose curves in both reporters; inconclusive = both reporters move, but less clearly or upward; inactive = either reporter flat; the % is the FLuc reporter signal
PMP22 prot conf – rat PMP22 protein level modulation, confirmatory; S16 Schwann cells Pmp22-HiBiT, luminescence, 48 h; shares compounds with PMP22 txn prim; 95 tested, under 10 active; AID 1508647; Potency, µM (highest dose often 27.9 µM), most hits filed as inhibitors
Target sequence (P25094 whole entry, looked up): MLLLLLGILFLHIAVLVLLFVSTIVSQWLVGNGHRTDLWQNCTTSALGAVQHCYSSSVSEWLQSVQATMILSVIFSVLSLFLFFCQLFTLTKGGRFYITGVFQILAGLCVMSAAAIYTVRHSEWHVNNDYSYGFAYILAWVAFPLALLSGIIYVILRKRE
A number is an active result; – = inactive; ? = inconclusive; · = no result given. Unless noted, calls follow the shape of the dose curve; as a rule, active = well fitted curve in the direction sought with a large enough effect; inconclusive = small, poorly fitted or top-dose-only effect, or another doubt; inactive = no such curve, though single readings can be large; an effect the other way counts as inactive or inconclusive.

SMILES	pS6 MEF inh	PMP22 txn prim	p53null 32C kill	OvCa metastasis	S16 F2sN tox	p53null 39C kill	NLuc saturating	NLuc Km counter	FLuc ctr PMP22	S16 F2sN tox cnf	PMP22 txn cnf	others
CCSc1ncc(Cl)c(C(=O)Nc2ccccc2)n1	·	·	–	·	·	·	·	·	·	·	·
Cc1ccc(-c2nnc(Nc3cccc(Br)c3)c3ccccc23)cc1S(=O)(=O)N1CCN(C)CC1	–	?	–	–	?	–	·	·	·	·	·
O=C(NCc1ccccc1Cl)c1ccc(Nc2nc3ccccc3n3nnnc23)cc1	–	17.8µM	–	–	–	–	–	–	–	–	?
O=C(c1cncc(Br)c1)N1CCC(N2CCCC2)CC1	·	·	·	–	·	·	·	·	·	·	·
CCOc1ccc(C2C=C(c3cccc(OC)c3)Nc3nnnn32)cc1 (stereo unspecified)	–	–	–	–	–	?	·	·	·	·	·
O=C(CCS(=O)(=O)c1nc(-c2cccs2)cc(C(F)(F)F)n1)Nc1ccc(F)c(Cl)c1	–	15µM	–	?	?	?	–	?	–	?	13µM	PMP22 prot conf=?
Cc1ccc2c(c1)C(=O)C(=O)N2Cc1ccc(OCCC(C)C)cc1	–	4.59µM	–	?	–	?	–	–	–	–	11.5µM
N#CC1=C2SCN(C3CCCCC3)CN2C(=O)CC1c1c(F)cccc1Cl (stereo unspecified)	–	9.5µM	–	–	–	–	11µM	7.7µM	–	–	–
COC(=O)c1c(-c2ccc(Cl)cc2)noc1N1CCN(c2cc(C)ccc2C)CC1	?	5.6µM	–	–	?	–	–	–	–	?	17µM	PMP22 prot conf=?
CCS(=O)(=O)c1ccccc1C(=O)Nc1ccc(-c2nc3ccccc3s2)cc1	–	–	–	–	–	–	·	·	·	·	·
O=C(Nc1nc2ccc(F)cc2s1)c1nc(S(=O)(=O)Cc2ccccc2F)ncc1Cl	?	9.5µM	?	?	?	?	–	?	–	?	13µM
COc1ccc(NC(=O)CCS(=O)(=O)c2nc(-c3cccs3)cc(C(F)(F)F)n2)cc1	?	7.6µM	?	?	?	–	–	?	–	?	12µM	PMP22 prot conf=–
CCc1cc(Nc2nccc(-c3c(-c4ccc(OC)c(C(=O)Nc5c(F)cccc5F)c4)nc4ccccn34)n2)c(OC)cc1N1CCC(N2CCN(S(C)(=O)=O)CC2)CC1	·	·	·	–	·	·	·	·	·	·	·
CCC1=Nc2cc(C(=O)NCc3ccccc3Cl)ccc2Sc2ccc(C)cc21	?	10µM	–	–	–	–	–	–	–	–	–
Cc1ccc(CCNC(=O)c2ccc3c(c2)nc2n3CCOC2)cc1	–	–	–	–	–	–	·	·	·	·	·
Cc1ccc(C)c(NC(=O)Cn2c(=O)n(Cc3ccco3)c(=O)c3oc4ccccc4c32)c1	–	12µM	–	–	–	–	–	–	–	–	?
COC(=O)c1cc2occc2n1Cc1cccc(C)c1	–	?	–	–	–	–	–	?	–	–	–
CCCCN(CCCC)CC(O)c1cc(Cl)cc2c1-c1ccc(Cl)cc1C2=Cc1ccc(Cl)cc1 (stereo unspecified)	·	·	·	–	·	·	·	·	·	·	·
CCOCCc1nn2c(=O)cc(COC(=O)c3ccccc3NC(=O)CC(C)C)nc2s1	–	?	–	–	–	–	·	·	·	·	·
CCOCCc1nn2c(=O)cc(COC(=O)c3ccccc3NC(=O)c3ccccc3F)nc2s1	–	?	–	–	–	–	–	–	–	–	–
Cc1ccc(CN(Cc2cccn2-c2nnc(N3CCCC3=O)s2)C(=O)Nc2ccccc2C(F)(F)F)cc1	–	19µM	–	–	?	–	?	?	–	–	–
CCOc1ccc(-c2c(C)nn3c(C)c(C(=O)NCCN(C)C)cnc23)cc1OCC	–	–	–	–	–	–	·	·	·	·	·
COc1ccc(NC(=O)N2CCc3c(sc4c3CCCC4)C2c2ccc(F)cc2)cc1 (stereo unspecified)	–	15µM	–	–	?	–	–	–	–	?	–
Cc1ccc(O)c(NC(=O)CCS(=O)(=O)c2nc(-c3cccs3)cc(C(F)(F)F)n2)c1	?	?	–	?	?	–	·	·	·	·	·
Cn1cc(-c2[nH]c3cc(NC(=O)[C@H](N)C4CCCCC4)cc4c3c2C=NNC4=O)cn1	·	·	·	–	·	·	·	·	·	·	·
SMILES	pS6 MEF inh	PMP22 txn prim	p53null 32C kill	OvCa metastasis	S16 F2sN tox	p53null 39C kill	NLuc saturating	NLuc Km counter	FLuc ctr PMP22	S16 F2sN tox cnf	PMP22 txn cnf	others
N=C1SC(=Cc2ccc(-c3ccc4c(c3)C(=O)NC4=O)o2)C(=O)N1c1ccc(Br)cc1	·	·	·	–	·	·	·	·	·	·	·
CCC(=O)C1=C(c2cccc([N+](=O)[O-])c2)N(C(=O)CC)n2c(nnc2C2CCCCC2)S1	–	8.4µM	–	?	?	–	–	–	–	–	11µM	PMP22 prot conf=?
O=C(Nc1cccc(-c2nc3ccccc3o2)c1)C(F)(F)F	–	8µM	?	?	?	–	?	?	?	–	?
O=C(NCc1ccccc1Cl)C1CCN(S(=O)(=O)c2ccc3c(c2)CCCN3C(=O)C2CCC2)CC1	–	8.53µM	–	–	?	–	–	–	–	–	–
N#Cc1c(O)c2c(-c3ccc(-c4ccccc4O)cc3)csc2[nH]c1=O	·	·	·	–	·	·	·	·	·	·	·
Cc1ccc(C)c(N2CCN(C(=O)c3ccc(Nc4nc5ccccc5n5nnnc45)cc3)CC2)c1	?	–	–	–	–	–	·	·	·	·	·
Cc1c(C(=O)NCc2cccc(Cl)c2)sc2nc[nH]c(=O)c12	–	?	–	–	–	–	?	–	–	?	–
CCC(C)NC(=O)C1CCN(C(=O)c2cc3sccc3n2Cc2ccc(Cl)cc2)CC1 (stereo unspecified)	–	8.9µM	–	–	?	–	?	?	–	?	14µM	PMP22 prot conf=1.6µM

Screens deposited in PubChem by National Center for Advancing Translational Sciences (NCATS).
